High-throughput results from PubChem.
LANA-H2A inh: blockers of LANA interaction with H2A/H2B – biochemical, FP readout, HTS, primary screen | 0.6% of 320,000 active | cell-free LANA-H2A/H2B peptide, fluorescence polarization | inhibition, % (no concentration beside the values); in the data active means inhibition mostly above about 10%, no sharp cut-off; inactive means mostly below about 6.7%
DAGLB inhibitor: DAGLB lipase inhibitors, primary screen, biochemical, fluorescence, HTS. Diacylglycerol lipase-beta (Homo sapiens), Q8NCG7. HEK293T DAGLB membrane lysate, EnzChek fluorogenic substrate. 0.059% of 340,000 active. inhibition, % at 5.17 µM; in the data active means inhibition above about 34%;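 further: 0% = enzyme with vehicle and 100% = wells lacking enzyme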
HDAC3 inhib: HDAC3 deacetylase inhibitors, primary screen, biochemical, fluorescence, cell-free homogeneous; Histone deacetylase 3 (Homo sapiens), O15379; recombinant HDAC3, fluorogenic peptide/trypsin coupled; inhibition, % at 8.3 µM; 0.15% of 320,000 active; in the data active means inhibition above about 26%, passing the limit was not always enough; inconclusive means no clear call, values can overlap the other calls
Target sequence (O15379 whole entry, looked up): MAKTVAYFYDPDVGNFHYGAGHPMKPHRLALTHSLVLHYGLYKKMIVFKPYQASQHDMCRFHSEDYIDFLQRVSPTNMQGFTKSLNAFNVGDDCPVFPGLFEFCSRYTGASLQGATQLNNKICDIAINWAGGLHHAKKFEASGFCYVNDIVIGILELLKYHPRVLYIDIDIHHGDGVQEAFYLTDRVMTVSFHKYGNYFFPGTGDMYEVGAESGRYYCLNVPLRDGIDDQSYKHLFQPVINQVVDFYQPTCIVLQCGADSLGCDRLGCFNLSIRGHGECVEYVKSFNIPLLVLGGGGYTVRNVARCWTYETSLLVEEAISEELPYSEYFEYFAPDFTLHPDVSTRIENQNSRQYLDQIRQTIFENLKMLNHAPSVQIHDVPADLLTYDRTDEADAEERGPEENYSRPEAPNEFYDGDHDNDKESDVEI
iPSC survival up: enhancers of single-cell hiPSC survival, primary screen, ATPlite luminescence. 100% = ROCK inhibitor wells, 0% = DMSO. survival enhancement, % at 20 µM. 0.044% of 360,000 active; in the data active means survival enhancement above about 18%;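 further: cells exposed to compounds for 16 hours before the ATP read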
DAGLB confirm: DAGLB lipase inhibitors, retest, confirmation, biochemical, fluorescence, HEK293T membranes; shares compounds with DAGLB inhibitor; HEK293T DAGLB membrane lysate, EnzChek fluorogenic substrate; inhibition, % at 5.17 µM; 73% of 190 active;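 active means mean inhibition over triplicate wells above a set limit taken from the primary lipase screen, cut at about 34% in these data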;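 further: 0% = DAGLB with DMSO and 100% = wells lacking DAGLB enzyme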
Numbers without * were called inactive; ? = inconclusive; · = no result shown. A selection: hits, their analogues and other compounds. The true share with any hit is near 0.79%.

SMILES | LANA-H2A inh | DAGLB inhibitor | HDAC3 inhib | iPSC survival up | others
Cc1ccc(-n2nnc3c(=O)n(CC(=O)N4CCCC4)cnc32)cc1 | 10* | -2 | 1 | -2
Cc1cccc(C)c1-n1nnnc1-c1nc2cc3ccccc3cc2[nH]c1=O | · | · | · | -1
Nc1cccc2c1C(=O)c1ccc(Cl)cc1C2=O | · | 38* | · | 1 | DAGLB confirm=40*
Nc1ccc(SCC(=O)Nc2cccc([N+](=O)[O-])c2)cc1 | 71* | -1 | 5 | 0
CCNC(=S)Nc1ccc2c(c1)oc1ccccc12 | 1 | -3 | 5 | 0
COc1ccc(N(CC(=O)NC2CCCC2)C(=O)Cn2nnc(-c3ccc(F)cc3)n2)cc1 | 3 | -1 | -6 | 0
COC(=O)c1ccc(NC(=O)CSc2nc3cccnc3n2C)cc1 | 2 | -3 | -5 | 1
O=Cc1ccc2ccc3cccnc3c2n1 | 1 | -1 | -3 | -1
O=C1C(=C(c2ccccc2)c2ccccc2)Nc2ccccc21 | 3 | 40* | 12 | -2 | DAGLB confirm=38*
C=CCC[C@@H](Cc1ccc(F)cc1)C(=O)OC[C@H](Cc1c[nH]c2ccccc12)NC(=O)[C@@H](CC=C)CC(=O)N[C@@H](CO)Cc1ccccc1 | -1 | 1 | -3 | 0
COc1ccccc1C/C(N)=N/OC(=O)COc1cc(C)cc(C)c1C | 1 | -18 | 4 | -1
CCOc1ccccc1N1CCN(C2=C(NS(=O)(=O)c3cccs3)C(=O)c3ccccc3C2=O)CC1 | 1 | 44* | 14 | -3 | DAGLB confirm=39*
Cc1ccc(-n2nc(C)c3c(=O)[nH]c(C(F)(F)F)nc32)cc1 | -8 | · | -10 | ·
CNC(=O)c1oc(-c2ccccc2)nc1C | -3 | -1 | 1 | 0
CCCCC/C=C/C1=CC(=O)C[C@H](c2ccc(OC)c(OC)c2)C1 | -3 | -5 | -3 | 1
O=C(O)COc1ccccc1/C=N/Nc1ccc(S(=O)(=O)Nc2ccc(Cl)cc2)cc1[N+](=O)[O-] | 0 | 40* | ? | -1 | DAGLB confirm=40*
c1ccc(-[n+]2nc(Nc3cccc4ccccc34)sc2-c2c3ccccc3cc3ccccc23)cc1 | -3 | 43* | 1 | -4 | DAGLB confirm=41*
CCCN(C(=O)c1cccc(-n2cccc2)c1)c1c(N)n(Cc2ccccc2)c(=O)[nH]c1=O | 0 | 3 | 1 | 0
Cc1ccc(S(=O)(=O)/N=C2\C=C(Nc3cccc(C(=O)O)c3)C(=O)c3ccccc32)cc1 | 2 | 37* | 7 | 0 | DAGLB confirm=40*
O=C(/C=C/[C@H]1O[C@@H](n2ccc(=O)[nH]c2=O)[C@H](O)[C@@H]1O)N1CCN(CCc2ccccc2)CC1 | · | · | · | 3
COc1ccc(C)cc1S(=O)(=O)N1CCC(C(=O)NCCC2=CCCCC2)CC1 | 2 | -1 | -3 | 4
Cn1ccsc1=NC(=O)c1cccc(OC(F)F)c1 | 1 | -1 | 7 | 0
CCCCc1ccc(C2C3=C(CC(C)(C)CC3=O)NC3=C2C(=O)c2ccccc23)cc1 (stereo unspecified) | 4 | 46* | 14 | -2 | DAGLB confirm=33
O=S(=O)(NC(=S)NC1CCCCC1)c1ccccc1 | 10* | 1 | 0 | 1
COCc1cccc(-c2csc(C(C)(NC(C)=O)c3ccc(OC)cc3)n2)c1 (stereo unspecified) | · | · | · | 0
SMILES | LANA-H2A inh | DAGLB inhibitor | HDAC3 inhib | iPSC survival up | others
Fc1cccc(Cc2c(C3CCCCC3)nc3ccc(Br)cn23)c1 | · | · | · | 2
OCC[C@H]1NCc2cc(CO)cc(-c3ccccc3)c21 | · | -3 | · | 2
COc1ccc(OC)c(NC(=O)CSc2nc3scc(C)c3c(=O)[nH]2)c1 | -2 | 3 | -1 | 0
Cc1cc(F)ccc1C(O)c1ncc(-c2ccccc2C(F)(F)F)[nH]1 (stereo unspecified) | · | · | · | 3
COCCn1c(Cc2ccccc2)nnc1SCC(=O)N1CCOCC1 | 3 | 1 | 0 | 0
COc1ccc2c3c(cccc13)C(=O)N(O)C2=O | -2 | 2 | 0 | 4
O=C(NNc1c2ccccc2nc2ccccc12)c1ccccc1O | 0 | 48* | -5 | 2 | DAGLB confirm=82*
CCOC(=O)C1C(=O)CC(C)(O)C(C(=O)OCC)C1c1ccc2c(c1)OCO2 (stereo unspecified) | 178* | 4 | -2 | 2
O=S(=O)(NC1CC2CCC1C2)c1ccc2c(c1)OCCO2 (stereo unspecified) | 20* | -3 | 3 | -1
O=C(OCCN1C(=O)c2ccccc2C1=O)c1ccc(S(=O)(=O)N2CCCCCC2)cc1 | -2 | -1 | 0 | 0
Nc1cc([N+](=O)[O-])cc2oc(-c3ccccc3)cc12 | -1 | 37* | 3 | -1 | DAGLB confirm=37*
CCSC1=NC(=O)/C(=C2/C=Cc3ccccc3N2CC)S1 | -1 | 37* | 0 | 4 | DAGLB confirm=41*
Cc1cc(N=Nc2ccccc2C(=O)O)c(C)c(C)c1O | -4 | 35* | 9 | -1 | DAGLB confirm=48*
CC(C1SC(=S)NC1=O)C1SC(=S)NC1=O (stereo unspecified) | · | 44* | · | 3 | DAGLB confirm=37*
Cc1ccc(S(=O)(=O)/N=C2\C=C(NS(=O)(=O)c3ccccc3)C(=O)c3ccccc32)c(C)c1 | · | 19 | · | 0
Cc1nc2nc(SCc3ccccc3)[nH]n2c(=O)c1CCC(C)C | -4 | 6 | -1 | 1
Cc1cc(-c2ccccc2C(=O)O)on1 | -5 | 5 | -4 | 0
COc1cccc(-n2c(SCc3cc(=O)oc4cc(O)c(O)cc34)nc3ccccc3c2=O)c1 | 6 | 40* | -7 | -1 | DAGLB confirm=20
O=S(=O)(c1ccc(=S)[nH]c1)N1CCCCCC1 | 38* | 1 | 3 | 0
O=C(Nc1ncccc1O)c1ccc2c(c1)OCCO2 | 1 | 1 | · | 0
CCSc1nnc([C@H](Cc2ccccc2)NC(=O)OC(C)(C)C)o1 | 2 | -5 | 7 | 2
O=C(Nc1ccccc1C(=O)N/N=C/c1ccco1)c1ccccc1 | -1 | 0 | -7 | 4
COc1ccccc1CC(=O)Nc1ccc(-c2noc(COc3cccc(C)c3C)n2)cc1 | -5 | -10 | -1 | 21*
Cc1cc(/C=C\c2ccc3cc(N(C)C)ccc3[n+]2C)c(C)n1-c1ccccc1 | -6 | 39* | 15 | -5 | DAGLB confirm=35*
CCc1c(C(=O)Nc2ccc(OC)cc2)[nH]c(C)c1C(C)=O | 7 | 0 | 0 | 22*
